# Compound activity from PubChem.
# Rows were chosen to be rich in hits. Some 5.3% of all compounds tested hit in one or more screens of this group.
# Tau fluor counter: Counterscreen qHTS for Inhibitors of Tau Fibril Formation, Fluorescence Polarization | hit rate 0.93% among 280,000 | tau K18 P301L Alexa594 fluorescence, heparin fibrillization | AID 1463, 2008 | Potency, µM (top dose mostly 57.7 µM), for the others: at the highest dose activity change, negative = decrease; further: potency means the concentration at half of the fitted maximal effect; nearly all actives have a fitted effect of over 55% in size
#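 Human K18 P301L tau (15 uM unlabeled plus 0.24 uM Alexa 594-labeled, final) in 100 mM sodium acetate pH 7 was mixed with compound and 20 uM heparin and incubated 6 hr at 37 C.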
# Sfp inh: qHTS Assay for Inhibitors of Bacillus subtilis Sfp phosphopantetheinyl transferase (PPTase) | AID 1490, 2009 | 4'-phosphopantetheinyl transferase ffp (Bacillus subtilis), Q9F4F7 | Biochemical Sfp PPTase activity, qHTS | Potency, µM, without a hit: largest response in the series, negative = inhibition, usual class: inhibitors | hit rate 3.5% among 310,000;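 further: the enzyme is Sfp with the accession as filed and its product quenches rhodamine fluorescence; potency means the concentration at half of the fitted maximal effect; 0% = enzyme reaction without inhibitor and -100% = no enzyme wells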
#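 Fluorescence-quenching assay: 15 nM Sfp-PPTase preincubated 15 min at room temperature with compound, then 5 uM rhodamine-CoA and 12.5 uM BHQ-2-labelled YbbR peptide added. Fluorescence (ex 525/em 598 nm) read at start and after 30 min; difference gives rate.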
# JMJD2E inh: qHTS Assay for Inhibitors of Human Jumonji Domain Containing 2E (JMJD2E). AID 2147, 2009. Potency, µM (doses to about 57.1 µM), for the others: at the highest dose activity change, negative = inhibition, usual class: inhibitors. Lysine-specific demethylase 4E (Homo sapiens), B2RXH2. JMJD2E catalytic domain, FDH-coupled NADH fluorescence (FDH is formaldehyde dehydrogenase). hit rate 1.6% among 230,000; active means well fitted inhibition curve with a large enough effect, not every such curve was filed as active; inconclusive means small, poorly fitted or top-dose-only effect, or another doubt; inactive means no such curve, though single readings can be large or run the other way;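 further: potency means the concentration at half of the fitted maximal effect; 0% = wells with enzyme and -100% = buffer wells without enzyme; nearly all actives have a fitted effect of over 50% in size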
# Target sequence (B2RXH2 1-337 limits assumed): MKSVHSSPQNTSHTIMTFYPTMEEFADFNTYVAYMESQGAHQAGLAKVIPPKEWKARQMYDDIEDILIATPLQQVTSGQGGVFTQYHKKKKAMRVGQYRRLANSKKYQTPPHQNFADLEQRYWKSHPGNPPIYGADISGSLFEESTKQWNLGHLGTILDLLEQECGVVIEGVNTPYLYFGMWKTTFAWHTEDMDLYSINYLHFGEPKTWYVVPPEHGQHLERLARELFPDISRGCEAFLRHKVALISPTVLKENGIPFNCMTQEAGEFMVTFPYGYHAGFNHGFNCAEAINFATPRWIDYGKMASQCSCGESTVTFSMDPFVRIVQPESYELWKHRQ
# Tau fibril ThT: qHTS for Inhibitors of Tau Fibril Formation, Thioflavin T Binding | Potency, µM (highest dose often 57.4 µM), for inactives: top-dose activity, negative = inhibition, hits mostly inhibitors | recombinant tau K18 P301L (four-repeat tau fragment), heparin-induced fibrillization, ThT fluorescence | hit rate 2.1% among 270,000 | AID 1460, 2008; further: potency means the concentration at half of the fitted maximal effect; nearly all actives have a fitted effect of over 55% in size
# Target sequence (P10636 561-689 P618L limits assumed): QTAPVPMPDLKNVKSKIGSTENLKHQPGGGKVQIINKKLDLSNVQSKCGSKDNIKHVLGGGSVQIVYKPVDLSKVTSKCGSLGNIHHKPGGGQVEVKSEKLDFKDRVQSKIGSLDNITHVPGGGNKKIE
#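 In this qHTS, human K18 P301L tau is incubated with compound and heparin for 6 hr at 37 C, and Thioflavin T fluorescence then reports fibril load.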
# Tau FP inhib: qHTS for Inhibitors of Tau Fibril Formation, Fluorescence Polarization; K18 P301L tau heparin fibrillization, Alexa594 FP, 6 h; Potency, µM (series often up to 57.7 µM), for the others: top-dose activity, negative = inhibition, actives largely listed as inhibitors; hit rate 0.39% among 280,000; AID 1468, 2008; further: potency means the concentration at half of the fitted maximal effect; nearly all actives have a fitted effect of over 55% in size
#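 Human K18 P301L fragment (15 uM unlabeled plus 0.24 uM Alexa 594-labeled) in 100 mM sodium acetate pH 7 with compound, aggregation induced by 20 uM heparin for 6 hr at 37 C. ThT (30 uM) added for 1 hr, then Alexa 594 FP read.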
# Coupling enz: qHTS Assay for Inhibitors of Fructose-1,6-bisphosphate Aldolase from Giardia Lamblia: Coupling assay counterscreen; coupling enzyme system counterscreen, AmpLite Red fluorescence; activity change, negative = inhibition, % at 58.2 µM, hits read low; hit rate 0.67% among 290,000; in the data active means activity change below about -30%
#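 Compounds tested against the coupling enzymes alone at 57.5 uM final; readout was AmpLite Red fluorescence (525/598 nm) after 20 min at RT.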
# * = called active by the depositor; ? = inconclusive; nt = not tested or not shown; ! = a repeat was not active; [ ] = another dose, or the depositor's remark. Unless noted, the call rests on the fitted dose curve; in most records, active means well fitted curve in the direction sought with a large enough effect; inconclusive means small, poorly fitted or top-dose-only effect, or another doubt; inactive means no such curve, though single readings can be large; an effect the other way counts as inactive or inconclusive. Unless noted, on the % scale 0 is the no-effect control and ±100 the full control effect.
SMILES,Tau fluor counter,Sfp inh,JMJD2E inh,Tau fibril ThT,Tau FP inhib,Coupling enz
Nc1n[nH]c(C2CC2)c1N=Nc1ccc(Cl)cc1,16µM*[quencher],17%,-29%,10µM*,13%,-1
Nc1[nH]nc2c1NN(c1ccc(Cl)cc1Cl)N2,?,-7%,-5%,3.5µM*,?,0
COc1ccc(-c2nn(-c3ccccc3)cc2C2CC(c3cccs3)=NN2C(=O)CCC(=O)O)cc1 (stereo unspecified),-2%,-2%,?,nt,-11%,9
COc1ccc(S(=O)(=O)/N=C2/C=CC(=O)C(C)=C2C)cc1,-22%,79µM*,-12%,?,8%,-11
CC1CC(C)CN(C(=O)c2ccc3c(c2NCCO)C(=O)c2ccccc2C3=O)C1 (stereo unspecified),?,-20%,-8%,18µM*,10%,-2
OCCCc1nc2n(n1)C(c1ccccc1Cl)C=C(c1cccs1)N2 (stereo unspecified),-1%,50µM*,?,17%,8%,-8
COc1cccc(-c2n[nH]c(=S)n2Cc2ccco2)c1,-12%,32µM*,-8%,-13%,-4%,2
COC(=O)c1ccc(/C=C/c2ccc3cccc(OC(C)=O)c3n2)cc1,-4%,18µM*,2%,5%,2%,-20
COc1cccc([C@@H]2Oc3ccc(Br)cc3C[C@H]2OC(=O)NCCc2ccc(OC)c(OC)c2)c1,-7%,-10%,3%,-5%,8%,0
Cc1ccccc1-c1cc(C(=O)Nc2sc(C(=O)OC(C)C)c(C)c2C#N)c2ccccc2n1,-24%,40µM*,?,?,-4%,11
Cc1cc(SCC(=O)N/N=C/c2ccc(O)cc2O)c(C)cc1Br,16µM*[quencher],-19%,?,?,-7%,1
O=C(CCCN1C(=O)/C(=C\c2cccs2)SC1=S)NNC(=O)c1ccncc1,-2%,19%,11%,-8%,-8%,-2
COc1ccc(C)cc1NC(=O)COc1cc(=O)n(C)c2ccccc12,-1%,nt,nt,-2%,-6%,nt
Cc1ccc(-n2c(-c3cnccn3)n[nH]c2=S)cc1,-10%,56µM*,-1%,-7%,0%,7
CC1(C)CC(=O)C2=C(C1)OC1=C(C(=O)CC(C)(C)C1)C2c1cc([N+](=O)[O-])cc([N+](=O)[O-])c1O,10%,11µM*,2%,14%,0%,-36*
CCCN1C(=O)/C(=C/c2ccco2)SC1=Nc1ccc(OC)cc1,-18%,?,?,?,-4%,2
O=C1C=C[C@@H](O)[C@H]2[C@@H]3C(=O)N(C[C@@H]4CCCO4)C(=O)[C@@H]3CC[C@H]12,-15%[11.6 µM],-4%,nt,-15%[11.5 µM],2%[11.6 µM],1
CCOC(=O)c1ccc(NC(=O)c2nc[nH]c2C(=O)N[C@@H](C)C(=O)OC(C)(C)C)cc1,?,15%,-10%,13%,?,5
O=C(O)c1ccc(Cl)c(S(=O)(=O)Nc2ccc3[nH]c(=O)[nH]c3c2)c1,?,-7%,?,14µM*,?,-28
CCN(CC)S(=O)(=O)c1cccc(C(=O)N/N=C/c2ccc(O)c(O)c2O)c1,?,-106%,7.9µM*,3.2µM*,8.9µM*,-41*
CN1CCN(C2=Nc3c(Cl)cc(Cl)c4cccc2c34)CC1,-13%,-22%,-9%,18µM*,4%,-19
C=CCn1c(SCC(=O)NCC2CCCO2)nc2scc(-c3ccccc3)c2c1=O (stereo unspecified),nt,11%,nt,nt,nt,1
Cc1ccc(C(=O)N/N=C/c2ccc(-c3cccc(Cl)c3)o2)cn1,?,17%,-17%,-14%,1%,0
Cc1ccc(NC(=O)Cn2c(=O)ccc3cc(S(=O)(=O)N4CCCC4)ccc32)cc1N(C)C,?,nt,nt,-5%,10%,nt
C=CCn1c(N)c(C(=O)NCC2CCCO2)sc1=S (stereo unspecified),-1%,17%,5%,0%,-6%,4
SMILES,Tau fluor counter,Sfp inh,JMJD2E inh,Tau fibril ThT,Tau FP inhib,Coupling enz
CCN(CC)C(=O)CSC1=C(C#N)C(c2cccs2)C=C(C)N1 (stereo unspecified),-8%,50µM*,?,-13%,-2%,1
COc1ccc(C2NC3=C(CCCC3)C(C#N)(C#N)C2(C#N)C#N)cc1 (stereo unspecified),?,56µM*,?,25µM*,?,-27
O=C1OCC2OC(O)C(O)C(O)C2OC(=O)c2cc(O)c(O)c(O)c2-c2c(O)c(O)c3oc(=O)c4c(c(O)c(O)c5oc(=O)c2c3c54)-c2c1cc(O)c(O)c2O (stereo unspecified),?,3.5µM*,0.56µM*,7.9µM*,?,-15
CC(C)c1ccc(C2CC(=O)c3cnc(N4CCc5ccccc5C4)nc3C2)cc1 (stereo unspecified),0%,6%,11%,-9%,5%,-2
COc1ccc(C(=O)NC(=S)N2CCC(C)CC2)cc1Br,nt,10%,nt,nt,nt,nt
COc1ccccc1NC(=O)C1=C(C)Nc2nc(SCc3ccccc3)nn2C1c1ccccn1 (stereo unspecified),-22%,nt,nt,-6%,-4%,nt
CCn1c(=O)c2cc(C(=O)N3CCN(c4cccc(OC)c4)CC3)sc2c2ccccc21,-22%,nt,nt,?,7%,nt
Cc1ccc2c(c1)C(=O)C1(O)CCN(c3ccccc3)C1=N2 (stereo unspecified),-13%,4%,nt,7.9µM*!,-12%,2
O=C(NCc1ccco1)c1ccccc1-c1nc(-c2ccc(F)cc2)no1,-14%,-5%,0%,-15%,-7%,-1
OC1CCN(C(=S)Nc2ccc(Nc3ccccc3)cc2)CC1,-27%,18µM*,8%,?,1%,0
CCC1CCCCC1,nt,13%,nt,nt,nt,-1
COc1ccc2c(c1)C(=O)[C@@H](OC(=O)NS(=O)(=O)c1ccc(C)cc1)[C@H](c1ccc(OC)c(Br)c1)O2,-6%,-5%,-9%,-8%,-2%,2
O=C(Nc1ccc(C(=O)O)cc1)/C(=C\C=C\c1ccccc1)NC(=O)c1ccccc1Cl,nt,11%,nt,nt,nt,nt
COc1cc(NC(=O)CC(c2cccs2)N2Cc3ccccc3C2=O)cc(OC)c1OC (stereo unspecified),-30%,nt,nt,-11%,3%,nt
C[N+]12CCCC[C@@H]1CCC(=C(c1cccs1)c1cccs1)C2 (stereo partly specified),nt,-5%,nt,nt,nt,nt
